Key:
Test in all cases: log2 ratio of Biotin-Ahx-Ub-VS probe labelling (fragment/DMSO); higher = less target engagement (more negative = stronger competition), active = hit call of the paper (q ≤ 0.05, log2 ratio ≤ -1)
Conditions in all cases: compound concentration: 200 uM; treatment time: 3 h
USP19 = target: T1, USP19 (UniProt O94966)
T1 sequence (whole entry): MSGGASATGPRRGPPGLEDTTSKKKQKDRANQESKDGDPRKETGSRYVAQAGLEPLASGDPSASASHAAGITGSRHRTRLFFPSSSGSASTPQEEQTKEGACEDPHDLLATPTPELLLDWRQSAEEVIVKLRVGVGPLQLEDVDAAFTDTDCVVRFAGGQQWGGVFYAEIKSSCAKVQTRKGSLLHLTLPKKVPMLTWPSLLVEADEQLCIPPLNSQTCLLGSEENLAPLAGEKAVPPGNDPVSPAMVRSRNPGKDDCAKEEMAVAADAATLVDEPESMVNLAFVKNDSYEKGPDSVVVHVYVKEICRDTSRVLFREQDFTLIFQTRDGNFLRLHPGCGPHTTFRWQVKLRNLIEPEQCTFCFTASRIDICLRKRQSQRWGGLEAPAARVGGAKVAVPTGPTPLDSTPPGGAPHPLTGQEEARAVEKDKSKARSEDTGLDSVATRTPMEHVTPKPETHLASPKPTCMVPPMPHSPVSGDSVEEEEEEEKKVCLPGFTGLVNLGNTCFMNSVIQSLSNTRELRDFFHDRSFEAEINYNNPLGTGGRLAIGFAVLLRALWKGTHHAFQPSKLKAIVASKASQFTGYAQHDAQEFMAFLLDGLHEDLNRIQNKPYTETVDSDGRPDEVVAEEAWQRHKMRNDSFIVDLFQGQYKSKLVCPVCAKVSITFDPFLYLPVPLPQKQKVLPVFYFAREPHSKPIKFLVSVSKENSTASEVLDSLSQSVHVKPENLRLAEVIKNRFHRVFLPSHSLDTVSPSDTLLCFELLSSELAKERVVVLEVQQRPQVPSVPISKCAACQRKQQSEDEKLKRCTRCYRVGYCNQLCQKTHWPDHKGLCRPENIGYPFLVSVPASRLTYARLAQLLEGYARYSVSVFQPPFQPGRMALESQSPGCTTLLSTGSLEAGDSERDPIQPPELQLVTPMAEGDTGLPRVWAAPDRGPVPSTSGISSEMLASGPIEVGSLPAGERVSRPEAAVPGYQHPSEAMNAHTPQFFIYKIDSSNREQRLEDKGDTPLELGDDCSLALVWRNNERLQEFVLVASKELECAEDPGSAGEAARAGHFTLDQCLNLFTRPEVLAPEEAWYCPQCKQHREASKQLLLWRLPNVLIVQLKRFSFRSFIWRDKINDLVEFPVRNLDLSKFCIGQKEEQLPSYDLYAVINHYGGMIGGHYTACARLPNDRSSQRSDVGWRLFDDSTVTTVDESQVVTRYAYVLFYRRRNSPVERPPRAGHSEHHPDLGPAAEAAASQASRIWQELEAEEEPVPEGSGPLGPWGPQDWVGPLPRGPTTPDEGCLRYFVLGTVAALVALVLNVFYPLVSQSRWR
In short: (§1)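 Using Biotin-Ahx-Ub-VS at 0.5 µM final for 1 h, DUBs were labelled in HEK293T lysate (495 µg per sample) that had first been treated in triplicate with fragment at 200 µM or vehicle for 3 h. NeutrAvidin enrichment, LysC and trypsin digestion and diaPASEF LC-MS/MS followed. Spectronaut label-free quantities were global-median-normalised. Values are average log2 fragment/vehicle ratios by unpaired t-test, using proteins with ≥2 unique peptides.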

USP22 = target: T2, USP22 (UniProt Q9UPT9)
T2 sequence (whole entry): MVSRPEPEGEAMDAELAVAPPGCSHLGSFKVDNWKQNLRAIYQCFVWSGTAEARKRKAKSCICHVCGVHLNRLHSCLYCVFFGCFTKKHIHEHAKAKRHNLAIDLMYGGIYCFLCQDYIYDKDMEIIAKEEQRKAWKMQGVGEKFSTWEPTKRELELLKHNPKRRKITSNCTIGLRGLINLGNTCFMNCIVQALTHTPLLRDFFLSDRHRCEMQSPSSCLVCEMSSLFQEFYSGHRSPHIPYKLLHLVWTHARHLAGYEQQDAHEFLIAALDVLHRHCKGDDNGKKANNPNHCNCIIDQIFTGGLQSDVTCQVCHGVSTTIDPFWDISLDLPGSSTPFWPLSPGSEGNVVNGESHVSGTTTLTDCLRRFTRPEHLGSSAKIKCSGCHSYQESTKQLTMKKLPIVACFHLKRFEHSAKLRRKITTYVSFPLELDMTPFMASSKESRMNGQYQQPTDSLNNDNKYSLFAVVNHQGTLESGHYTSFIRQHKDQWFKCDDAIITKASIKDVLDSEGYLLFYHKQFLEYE
In short: as §1

USP24 = USP24 (UniProt Q9UPU5)
In short: as §1

USP25 = target: T3, USP25 (UniProt Q9UHP3)
T3 sequence (whole entry): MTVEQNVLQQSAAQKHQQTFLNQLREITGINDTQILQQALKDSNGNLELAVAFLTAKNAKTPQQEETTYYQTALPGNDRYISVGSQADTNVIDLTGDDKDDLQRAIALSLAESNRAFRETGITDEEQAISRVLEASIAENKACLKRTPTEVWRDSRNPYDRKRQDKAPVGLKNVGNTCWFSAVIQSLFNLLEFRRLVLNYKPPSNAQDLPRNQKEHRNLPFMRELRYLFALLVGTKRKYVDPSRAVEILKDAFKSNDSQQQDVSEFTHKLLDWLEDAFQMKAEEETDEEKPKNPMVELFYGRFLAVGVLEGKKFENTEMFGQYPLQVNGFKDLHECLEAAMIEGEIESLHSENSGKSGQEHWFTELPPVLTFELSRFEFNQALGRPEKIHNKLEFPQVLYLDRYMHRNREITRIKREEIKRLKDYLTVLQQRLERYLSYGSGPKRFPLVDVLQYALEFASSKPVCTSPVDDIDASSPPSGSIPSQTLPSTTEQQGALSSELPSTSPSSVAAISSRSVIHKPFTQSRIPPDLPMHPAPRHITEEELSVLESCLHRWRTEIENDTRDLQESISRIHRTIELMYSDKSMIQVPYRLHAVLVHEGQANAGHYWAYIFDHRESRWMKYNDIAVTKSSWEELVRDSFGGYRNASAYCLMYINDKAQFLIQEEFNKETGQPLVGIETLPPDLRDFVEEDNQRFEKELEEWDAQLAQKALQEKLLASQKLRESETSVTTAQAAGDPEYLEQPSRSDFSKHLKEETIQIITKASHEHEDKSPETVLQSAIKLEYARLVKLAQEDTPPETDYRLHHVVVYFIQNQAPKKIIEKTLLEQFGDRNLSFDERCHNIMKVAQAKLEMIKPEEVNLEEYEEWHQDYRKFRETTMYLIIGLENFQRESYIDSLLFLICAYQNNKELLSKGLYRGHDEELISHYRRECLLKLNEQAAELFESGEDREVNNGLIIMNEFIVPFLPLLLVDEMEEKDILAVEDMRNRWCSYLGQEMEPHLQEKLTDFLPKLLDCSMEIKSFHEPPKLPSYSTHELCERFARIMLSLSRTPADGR
In short: as §1

USP28 = target: T4, USP28 (UniProt Q96RU2)
T4 sequence (whole entry): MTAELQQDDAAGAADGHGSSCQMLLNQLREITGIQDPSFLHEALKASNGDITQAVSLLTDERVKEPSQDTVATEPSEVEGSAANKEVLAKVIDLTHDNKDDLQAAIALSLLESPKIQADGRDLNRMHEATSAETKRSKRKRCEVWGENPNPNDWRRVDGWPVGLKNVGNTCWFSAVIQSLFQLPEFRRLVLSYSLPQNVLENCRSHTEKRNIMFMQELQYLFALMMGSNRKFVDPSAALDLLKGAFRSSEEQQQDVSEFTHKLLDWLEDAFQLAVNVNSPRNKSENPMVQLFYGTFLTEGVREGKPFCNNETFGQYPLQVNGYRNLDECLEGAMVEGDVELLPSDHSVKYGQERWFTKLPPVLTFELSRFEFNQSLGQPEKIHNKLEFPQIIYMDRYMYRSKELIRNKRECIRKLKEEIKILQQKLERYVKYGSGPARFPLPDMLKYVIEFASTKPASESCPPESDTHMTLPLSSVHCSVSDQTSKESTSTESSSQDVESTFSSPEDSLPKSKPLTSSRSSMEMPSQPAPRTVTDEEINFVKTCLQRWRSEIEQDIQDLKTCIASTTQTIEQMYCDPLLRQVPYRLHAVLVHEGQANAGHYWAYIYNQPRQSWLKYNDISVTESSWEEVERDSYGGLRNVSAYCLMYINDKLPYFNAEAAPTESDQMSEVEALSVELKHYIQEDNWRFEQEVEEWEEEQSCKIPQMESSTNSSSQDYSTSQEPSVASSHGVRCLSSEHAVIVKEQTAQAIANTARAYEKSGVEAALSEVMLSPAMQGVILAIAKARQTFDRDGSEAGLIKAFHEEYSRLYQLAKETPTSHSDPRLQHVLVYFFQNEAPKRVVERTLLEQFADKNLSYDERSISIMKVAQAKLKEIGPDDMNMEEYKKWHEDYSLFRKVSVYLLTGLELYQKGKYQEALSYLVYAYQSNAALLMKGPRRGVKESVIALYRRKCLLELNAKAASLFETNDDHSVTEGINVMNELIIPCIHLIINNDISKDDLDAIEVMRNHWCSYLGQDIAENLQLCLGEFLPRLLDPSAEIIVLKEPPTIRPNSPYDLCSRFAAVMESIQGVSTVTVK
In short: as §1

Measured: log2 ratio of Biotin-Ahx-Ub-VS probe labelling

Sequence of USP24 (Q9UPU5 whole entry): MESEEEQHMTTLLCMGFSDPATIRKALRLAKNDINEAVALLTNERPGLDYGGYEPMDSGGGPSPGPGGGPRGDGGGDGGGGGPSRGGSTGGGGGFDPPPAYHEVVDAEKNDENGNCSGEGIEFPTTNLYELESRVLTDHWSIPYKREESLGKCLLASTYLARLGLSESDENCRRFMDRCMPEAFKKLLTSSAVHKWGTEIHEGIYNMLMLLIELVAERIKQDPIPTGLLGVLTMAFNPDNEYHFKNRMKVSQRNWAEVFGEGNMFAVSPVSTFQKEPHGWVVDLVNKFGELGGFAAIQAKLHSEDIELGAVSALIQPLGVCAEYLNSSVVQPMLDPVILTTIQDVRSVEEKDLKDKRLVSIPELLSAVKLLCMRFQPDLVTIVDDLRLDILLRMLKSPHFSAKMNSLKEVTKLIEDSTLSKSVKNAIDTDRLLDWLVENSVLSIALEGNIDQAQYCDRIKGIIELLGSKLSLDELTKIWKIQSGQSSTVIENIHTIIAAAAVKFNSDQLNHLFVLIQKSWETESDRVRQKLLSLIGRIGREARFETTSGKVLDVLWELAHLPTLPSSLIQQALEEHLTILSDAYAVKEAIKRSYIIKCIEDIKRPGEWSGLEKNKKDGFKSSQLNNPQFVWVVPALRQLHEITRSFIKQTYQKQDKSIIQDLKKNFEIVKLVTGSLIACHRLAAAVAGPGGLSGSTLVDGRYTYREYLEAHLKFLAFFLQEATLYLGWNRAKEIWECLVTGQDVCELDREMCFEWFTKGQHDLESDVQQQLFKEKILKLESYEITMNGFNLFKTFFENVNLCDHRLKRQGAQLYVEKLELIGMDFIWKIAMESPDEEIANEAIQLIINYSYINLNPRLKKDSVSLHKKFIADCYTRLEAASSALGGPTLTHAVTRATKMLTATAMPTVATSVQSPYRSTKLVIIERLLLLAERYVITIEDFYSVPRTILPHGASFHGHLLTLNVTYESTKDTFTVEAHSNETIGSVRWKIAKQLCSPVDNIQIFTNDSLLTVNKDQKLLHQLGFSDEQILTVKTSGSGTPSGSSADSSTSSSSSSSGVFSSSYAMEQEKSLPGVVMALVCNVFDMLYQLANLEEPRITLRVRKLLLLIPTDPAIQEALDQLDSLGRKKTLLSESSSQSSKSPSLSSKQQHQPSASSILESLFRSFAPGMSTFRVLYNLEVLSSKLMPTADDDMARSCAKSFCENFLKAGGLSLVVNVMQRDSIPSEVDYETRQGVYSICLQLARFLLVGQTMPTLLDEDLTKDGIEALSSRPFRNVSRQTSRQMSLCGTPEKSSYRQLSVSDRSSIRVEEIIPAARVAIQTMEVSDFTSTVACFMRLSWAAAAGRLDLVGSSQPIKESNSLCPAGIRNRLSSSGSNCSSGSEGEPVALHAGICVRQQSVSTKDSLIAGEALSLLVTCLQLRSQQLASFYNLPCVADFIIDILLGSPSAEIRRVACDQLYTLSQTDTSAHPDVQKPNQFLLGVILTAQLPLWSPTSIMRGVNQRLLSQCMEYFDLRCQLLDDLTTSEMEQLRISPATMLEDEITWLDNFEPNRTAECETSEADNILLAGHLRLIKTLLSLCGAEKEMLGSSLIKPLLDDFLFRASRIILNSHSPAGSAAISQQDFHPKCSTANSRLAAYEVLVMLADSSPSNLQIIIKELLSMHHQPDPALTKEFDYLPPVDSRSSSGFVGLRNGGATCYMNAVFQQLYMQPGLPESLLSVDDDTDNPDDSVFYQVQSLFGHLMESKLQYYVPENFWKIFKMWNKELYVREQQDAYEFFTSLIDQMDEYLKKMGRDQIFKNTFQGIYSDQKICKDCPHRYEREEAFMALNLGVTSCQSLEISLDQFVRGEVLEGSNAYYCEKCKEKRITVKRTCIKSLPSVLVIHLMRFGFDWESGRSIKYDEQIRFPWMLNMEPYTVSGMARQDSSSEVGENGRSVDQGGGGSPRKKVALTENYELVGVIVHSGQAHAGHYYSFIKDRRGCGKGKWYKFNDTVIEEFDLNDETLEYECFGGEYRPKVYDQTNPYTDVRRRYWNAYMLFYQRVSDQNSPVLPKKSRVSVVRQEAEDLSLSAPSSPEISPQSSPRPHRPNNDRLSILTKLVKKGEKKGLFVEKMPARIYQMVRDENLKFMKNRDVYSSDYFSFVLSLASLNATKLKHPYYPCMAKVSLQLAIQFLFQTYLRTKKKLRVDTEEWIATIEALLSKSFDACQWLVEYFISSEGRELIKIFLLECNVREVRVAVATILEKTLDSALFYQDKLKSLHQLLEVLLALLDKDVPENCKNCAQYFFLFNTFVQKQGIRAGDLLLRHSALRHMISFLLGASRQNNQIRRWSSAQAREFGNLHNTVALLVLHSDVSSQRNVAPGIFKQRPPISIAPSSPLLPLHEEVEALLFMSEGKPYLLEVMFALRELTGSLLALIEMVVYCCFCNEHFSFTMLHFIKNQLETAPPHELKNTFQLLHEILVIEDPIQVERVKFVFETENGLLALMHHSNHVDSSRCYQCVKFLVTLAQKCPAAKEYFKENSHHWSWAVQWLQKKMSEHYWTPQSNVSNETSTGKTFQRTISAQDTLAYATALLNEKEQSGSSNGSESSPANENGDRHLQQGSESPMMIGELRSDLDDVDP

O=C(CCl)N1CCCCCC1c1ncon1 (stereo not given)
inactive: USP19 -0.0696 | USP22 -0.0397 | USP24 -0.257 | USP25 -0.435 | USP28 -0.35
